D1 ag: agonists of human D1 dopamine receptor | P21728 | AID 504660 | 360,000 compounds, 1% hits | activation, % at 2 µM | HEK293 T-REx D1 cells, calcium flux, agonist mode; also: 0% is about no effect
Target sequence (P21728 whole entry, looked up): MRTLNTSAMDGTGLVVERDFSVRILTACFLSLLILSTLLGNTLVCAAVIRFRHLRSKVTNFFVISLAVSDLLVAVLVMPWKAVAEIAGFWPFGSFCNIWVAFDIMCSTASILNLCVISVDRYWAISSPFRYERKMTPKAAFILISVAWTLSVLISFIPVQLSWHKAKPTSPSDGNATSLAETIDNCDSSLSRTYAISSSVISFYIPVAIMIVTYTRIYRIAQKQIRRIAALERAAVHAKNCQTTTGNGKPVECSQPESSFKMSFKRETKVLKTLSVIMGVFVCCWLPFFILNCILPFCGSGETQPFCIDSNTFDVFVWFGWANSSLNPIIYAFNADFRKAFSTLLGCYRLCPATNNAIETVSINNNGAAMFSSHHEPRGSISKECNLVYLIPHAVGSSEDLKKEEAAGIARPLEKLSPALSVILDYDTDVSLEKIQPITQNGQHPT
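Agonism was scored from calcium flux recorded over 180 s (1 read/s) after pintool compound addition, following a 10-cycle baseline. Cells were inducible force-coupled HEK293 TREx D1, plated overnight at 30 C and loaded with no-wash calcium dye.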
D1 antag: blocks dopamine activation of the human D1 receptor; activity change, negative = inhibition, % at 10 µM; 360,000 compounds, 3.2% hits; HEK293 TREx D1 cells, calcium flux, dopamine EC80; hits give low values; AID 504652; in the data active = activity change below about -30%; also: % is scaled to controls: 0 for no effect and ±100 for the full control effect
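Antagonism measured as reduced calcium response to an EC80 dopamine addition following 180 s compound pre-read; cells were inducible HEK293 Trex D1 plated overnight at 30 C, read kinetically at 1 cycle/sec.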
TRHR ag: TRH receptor (human) agonism | TRHR cells, calcium flux fluo-8, FDSS agonist mode | activation, % at 2 µM | 360,000 compounds, 0.18% hits | AID 493084; also: 0% is about no effect
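TRHR-expressing cells loaded with fluo-8 calcium dye; 23 nL library compound pin-transferred, kinetic FDSS fluorescence (Ex 480/Em 530) recorded about 180 s for agonist-induced calcium release, before a 10 nM TRH EC20 addition for potentiator mode.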
TRHR enhancer: allosterically enhances the human TRH receptor. 360,000 compounds, 0.66% hits. AID 493056. TRHR cells, fluo-8 calcium fluorescence, EC20 TRH enhancement. enhancement, % at 2 µM; in the data active = enhancement above about 30%; also: 0% is about no effect
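Enhancer read-out: after compound pinning and an initial kinetic agonist-mode read, an EC20 of TRH (10 nM final) was injected and fluo-8 calcium signal (Ex 480/Em 530) followed at 1 s/cycle for 100 cycles in TRHR-expressing cells.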
D1 PAM: potentiators of human D1 dopamine receptor. HEK293 TREx D1 cells, calcium flux, dopamine EC20 potentiation. potentiation, % at 10 µM. 360,000 compounds, 0.036% hits; in the data active = potentiation above about 30%; also: 0% is about no effect
The depositor's hits bear a star; . = not tested or not shown. Rows were chosen to be rich in hits. Some 4.6% of all compounds tested hit in one or more screens of this group. Rule as the data show it, unless noted: active = activation above about 30%; inactive = the rest.

SMILES | D1 ag | D1 antag | TRHR ag | TRHR enhancer | D1 PAM
CCOC(=O)/C(=C\C=C1/Sc2ccccc2N1CC)C(C)=O | 290* | -29 | 71* | 13 | -1
O=C(NNC1=NS(=O)(=O)c2ccccc21)c1ccc([N+](=O)[O-])cc1 | 2 | -16 | 0 | 30* | 0
COc1ccc(C(=O)Nc2ccc(C(=O)N3CCOCC3)cc2)cc1OC | 3 | -1 | 0 | 32* | 13
COc1ccc(N2CC(NC(=O)COc3ccccc3C)CC2=O)cc1OC (stereo unspecified) | 6 | . | -1 | 5 | -2
CC(Sc1nnc(N)s1)C(=O)Nc1nccs1 (stereo unspecified) | 1 | -11 | 0 | -1 | -3
CC(=O)OCCn1c2nc(=O)[nH]c(=O)c-2nc2cc(C)c(C)cc21 | 482* | 5 | 161* | 124* | 30
CCCCc1ccc(S(=O)(=O)NCCc2ccncc2)cc1 | 9 | -45* | -1 | -8 | -5
COc1ccc(NC(=O)Nc2cc(C(=O)NCc3ccc(C)cc3)ccc2N2CCCC2)cc1 | -1 | -19 | -1 | 4 | -1
CC(C)Oc1ccc(OCCCN2CCCCCC2)cc1 | -2 | 14 | 0 | 2 | -8
c1ccc(Nc2nc3ccccc3n3nnnc23)cc1 | 1 | -69* | 1 | 4 | -4
COc1ccc(-c2cc(C(F)F)n3ncc(C(=O)Nc4cc(C)on4)c3n2)cc1 | 12 | -38* | 1 | 9 | -3
O=C(Nc1ccc(F)c(Cl)c1)c1cccnc1 | 3 | -9 | 0 | -6 | -2
CN(C)c1ccc(C2C=C(c3ccc(Cl)cc3OC(F)F)Nc3ncnn32)cc1 (stereo unspecified) | 41* | 5 | 17 | -2 | -7
Cc1cc(C)c(S(=O)(=O)N/N=C/c2ccc3c(c2)OCO3)c(C)c1 | 2 | -72* | 1 | 0 | -3
CCOC(=O)C1CCC(CN(Cc2c(Cl)cccc2Cl)S(=O)(=O)c2ccc(F)cc2)CC1 (stereo unspecified) | 9 | -38* | 2 | 4 | -1
COc1ccc(C(=O)C2CCCN(Cc3sc(N4CCCC4)nc3Cl)C2)c(OC)c1 (stereo unspecified) | 7 | -41* | -1 | -5 | -3
CCOCN(C(=O)CSc1nc2ccccc2[nH]1)c1c(C)cccc1CC | 7 | -28 | -1 | 0 | -4
Cc1cc(C)n2nc(C(=O)OCC(=O)NCc3ccc(Cl)cc3)nc2n1 | -1 | -33* | 0 | 3 | -6
O=CN1CCN(C(=S)NC(=O)c2ccc(Cl)cc2)CC1 | 0 | 1 | 0 | 39* | 2
O=C(Nc1ncc(Cc2ccc(SC(F)F)cc2)s1)c1ccc(OC(F)F)cc1 | 35* | -16 | 3 | -4 | -7
Cc1cc(OC(=O)c2c(Cl)cc(Cl)cc2Cl)nc(C)n1 | 1 | 15 | -1 | -2 | 2
CSc1ccc(CNC(=O)C2CCCN(S(=O)(=O)N(C)c3ccc(F)cc3)C2)cc1 (stereo unspecified) | 14 | 19 | 0 | 4 | -6
Cc1cc(=O)c(C(=O)O)nn1-c1cccc(C(F)(F)F)c1 | -1 | 13 | 0 | -1 | -3
CCc1ccc(CNC(=O)C2CCCN(S(=O)(=O)c3ccc4c(ccn4C)c3)C2)cc1 (stereo unspecified) | 3 | -9 | 1 | 2 | -3
CCOC(=O)c1ccc(NC(=S)N(CCCN2CCN(CC)CC2)Cc2cccs2)cc1 | 49* | -30 | 0 | 6 | -7
COc1ccc(Oc2ccc(N/C=C3\CCCC3=O)cc2)cc1 | 7 | 3 | 0 | 0 | -5
Cc1ccc(C(=O)NCc2ccccc2)cc1NC(=O)c1nsc2ccccc12 | 2 | 6 | 0 | -3 | -2
Cc1ccc(NC(=O)c2nnn(Cc3cccc(C(F)(F)F)c3)c2N)c(C)c1 | 11 | -45* | 3 | 8 | 1
C=CCC(CC=C)(CNC(=O)C(=O)Nc1cc(C)ccc1OC)c1ccc(OC)c(OC)c1 | 10 | -1 | 3 | 1 | 0
CCOc1ccccc1NC(=O)Cn1c(=O)n(CCC(=O)NCc2ccc3c(c2)OCO3)c(=O)c2ccccc21 | 12 | -26 | -2 | 10 | 1
